An excerpt weighted towards active compounds, which were near 3.6% of everything screened.
BoNT-A LC inh2 = BoNT/A light chain protease inhibitors, primary screen, biochemical, flow cytometry, MLPCN library. multiplex microsphere protease substrate cleavage. inhibition, % at 10 µM. hit rate 0.17% among 360,000. AID 588499, 2011; also: plate controls were buffer without enzyme for full effect and enzyme alone for no effect
BoNT-F LC inh = BoNT/F light chain protease inhibitors, primary screen, biochemical, flow cytometry, MLPCN library | Multiplex microsphere protease cleavage assay | inhibition, % at 10 µM | Botulinum neurotoxin type F light chain protease (Clostridium botulinum) | hit rate 0.22% among 360,000; in the data active = inhibition above about 35%, passing the limit was not always enough; inconclusive = no clear call, values can overlap the other calls; also: plate controls were buffer without enzyme for full effect and enzyme alone for no effect
Anthrax LF prot = Bacillus anthracis LF protease inhibitors, primary screen, biochemical, multiplex microsphere, MLPCN library. Lethal factor (Bacillus anthracis), P15917. inhibition, % at 10 µM. multiplex microsphere protease cleavage assay. hit rate 0.12% among 360,000. AID 588501, 2011; also: plate controls were buffer without enzyme for full effect and enzyme alone for no effect
Target sequence (P15917 whole entry, looked up): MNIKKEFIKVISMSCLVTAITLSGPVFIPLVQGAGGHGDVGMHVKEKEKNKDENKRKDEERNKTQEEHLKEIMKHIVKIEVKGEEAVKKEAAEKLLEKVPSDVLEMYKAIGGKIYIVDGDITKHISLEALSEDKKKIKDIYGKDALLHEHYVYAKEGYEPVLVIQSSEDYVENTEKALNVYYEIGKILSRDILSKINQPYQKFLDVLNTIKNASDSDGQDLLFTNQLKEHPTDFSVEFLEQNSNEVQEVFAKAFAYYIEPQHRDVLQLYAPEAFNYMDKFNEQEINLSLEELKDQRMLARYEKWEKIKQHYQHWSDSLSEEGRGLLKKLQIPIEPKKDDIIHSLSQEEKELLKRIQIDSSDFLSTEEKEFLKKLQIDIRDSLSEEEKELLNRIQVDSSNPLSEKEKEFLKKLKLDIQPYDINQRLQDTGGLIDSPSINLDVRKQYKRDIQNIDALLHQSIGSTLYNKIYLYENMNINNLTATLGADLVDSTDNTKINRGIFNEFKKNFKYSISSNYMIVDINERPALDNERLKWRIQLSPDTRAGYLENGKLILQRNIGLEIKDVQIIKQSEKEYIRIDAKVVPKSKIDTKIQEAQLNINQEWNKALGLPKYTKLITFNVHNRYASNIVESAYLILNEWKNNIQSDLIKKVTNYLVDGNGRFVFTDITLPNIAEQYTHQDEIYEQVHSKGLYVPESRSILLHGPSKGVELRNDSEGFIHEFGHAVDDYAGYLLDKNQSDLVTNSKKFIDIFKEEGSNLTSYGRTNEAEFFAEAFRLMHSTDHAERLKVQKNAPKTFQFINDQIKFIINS
MazF activator = activators of E. coli MazEF toxin-antitoxin RNase, primary screen, biochemical, fluorescence, uHTS; Endoribonuclease toxin MazF (Escherichia coli (strain K12)), P0AE70; FAM/BHQ RNA-DNA oligo cleavage fluorescence, 5 h; activation, % at 20 µM; hit rate 0.32% among 350,000; AID 504720, 2011; in the data active = activation above about 50%
Bead autofluor = flagged as autofluorescent in microsphere protease counterscreen; compound autofluorescence counterscreen, microsphere flow cytometry; stronger effect = higher value; fluorescence intensity (concentration not given with the values); hit rate 3.1% among 360,000; in the data active = fluorescence intensity above about 16000; inconclusive = no clear call, values can overlap the other calls
Numbers without * were called inactive; ? = inconclusive; . = not tested or not shown. Rule as the data show it, unless noted: active = inhibition above about 30%; inconclusive = no clear call, values can overlap the other calls; inactive = below that.

SMILES	BoNT-A LC inh2	BoNT-F LC inh	Anthrax LF prot	MazF activator	Bead autofluor
Cc1cccc(C)c1C(O)c1ncc(-c2ccccc2Cl)[nH]1 (stereo not given)	-0.4	-3.7	-4.2	.	3625
O=C(Nc1ccccc1-c1nc2ccccc2s1)c1ccc(Br)o1	-0.3	-0.5	-3.3	-0.8	23088*
CCN1/C(=C/C=C/c2oc3ccc(-c4ccccc4)cc3[n+]2CC)Oc2ccc(-c3ccccc3)cc21	43.1*	-149.4	-100.5	.	70271*
Cn1c(SCC(=O)n2c3c(c4ccccc42)CCCC3)nnc1-c1ccccc1	-0.3	-0.6	-0.9	5.1	22437*
O=C(COc1ccccc1Cl)NC(=S)Nc1ccccc1N1CCCC1	2.1	1.8	-0.3	21.9	5092
Cc1cccc(-c2noc(CCCC(=O)N3CCOCC3)n2)c1	7.1	5.1	-6.0	-3.1	21401*
CCn1cc([N+](=O)[O-])c(C(=O)Nc2c(C)nn(Cc3c(F)c(F)c(F)c(F)c3F)c2C)n1	3.6	4.3	0.1	7.9	20974*
CCOCC(O)CS(=O)Cc1ccccc1 (stereo not given)	-6.5	-8.4	-4.3	8.2	24995*
Cc1ccsc1C(=O)Nc1cc(Cl)ccc1-n1cncn1	0.5	0.1	-3.3	-5.1	6171
CC(C)n1cnnc1SCC(=O)NC(=O)c1ccccc1	-3.0	0.3	1.9	6.6	5538
CN(Cc1ccccc1)C(=O)Nc1ccc(Cl)cc1	.	.	.	-6.7	.
Cc1ccc(C)c(NC(=O)CSc2nnc(-c3ccco3)o2)c1	0.2	-3.3	0.8	-3.7	3391
CC1Cc2ccccc2N1CC(=O)Nc1ccc2c(c1)OCO2 (stereo not given)	11.3	2.3	8.3	6.9	20865*
Cc1n[nH]c(C)c1N1C(=O)c2cccc3c(N4CCCCCC4)ccc(c23)C1=O	15.6	33.1	-6.3	670.0*	20898*
O=C(Nc1ccccc1Cl)OC1CCCCC1	1.4	-3.4	-8.7	1.0	3673
COc1ccc(NC(=O)Cn2nc(C(F)(F)F)c3c2CCCC3)cc1OC	?	-7.1	-1.6	-1.8	22117*
COc1ccccc1N1CCN(C(=O)c2ccc(Cl)c(S(=O)(=O)N3CCOCC3)c2)CC1	-4.1	-5.9	-2.0	6.0	4899
COc1ccc(-c2csc(N(Cc3ccco3)C(=O)c3cccs3)n2)cc1	-1.0	-8.2	-10.1	64.0*	4258
Cc1cc2cc(CNC(=O)NC3CCCCC3)ccc2n1C	23.4	-131.7	-106.9	2.8	2076
Cc1cccc(N(C(=O)c2cnc3n(c2=O)CCS3)C2CCCCC2)c1	2.5	2.0	2.0	-0.5	22301*
Cc1cc(-n2ccnc2)n2c(nc3ccccc32)c1C#N	0.6	-0.7	1.7	1.2	6539
CCc1nnc(NC(=O)CSc2nnc(C)n2Cc2ccccc2)s1	-1.2	-6.8	-7.6	7.5	6940
CCN(CC)c1ccc2nc3ccc(N)cc3[n+](-c3ccccc3)c2c1	33.5*	-40.2	0.8	-67.8	3078
Cc1onc(-c2ccccc2)c1C(=O)OCC(=O)Nc1ccc2c(c1)OCO2	2.3	2.5	-1.9	9.3	19429*
O=C1CC(c2ccccc2)CC(O)=C1C=NCCN1CCN(C(=O)Nc2ccccc2)CC1 (stereo not given)	1.3	2.8	-2.1	-1.4	22422*
SMILES	BoNT-A LC inh2	BoNT-F LC inh	Anthrax LF prot	MazF activator	Bead autofluor
Cc1cc(OCC(=O)OCC(=O)NCCN2C(=O)CSC2=O)ccc1Cl	-0.2	-6.9	-2.7	3.9	5225
COc1cc(/C=N/NC(=O)c2ccc3c(c2)OCCO3)cc(Cl)c1O	1.1	1.2	-1.0	8.1	4049
Cc1ccc2nc(NC(=O)CNS(=O)(=O)c3ccc(Br)s3)sc2c1	5.8	5.1	-0.1	-1.4	21835*
O=C(O)CSc1ncnc2nc[nH]c12	0.5	-0.2	-0.4	-2.1	20292*
CS(=O)(=O)Nc1cccc(NC(=O)C2Cc3c(-c4ccco4)ccnc3O2)c1 (stereo not given)	-0.8	-13.9	-7.3	.	4160
CCOC(=O)N1CCN(C(=O)CCCn2c(=S)[nH]c3ccc(Br)cc3c2=O)CC1	?	-3.0	-0.5	3.6	20951*
O=C(NCc1ccc(F)cc1)N1[C@H]2CC[C@@H]1C=C(c1ccc(F)cc1OCc1ccccc1)C2	-0.6	-7.6	3.4	-0.3	3606
Cc1ccc2c(c1)c1c(n2C)C(C(N)=O)CCC1 (stereo not given)	-0.2	-1.2	-3.4	8.8	22355*
Cc1ccc(CNC(=O)C(C)OC(=O)c2ccco2)cc1 (stereo not given)	?	3.5	0.0	6.0	22466*
Cc1ccc(CCN2CC(C(=O)NC3CCC(C)CC3)CC2=O)cc1 (stereo not given)	0.1	-3.4	-2.6	4.1	3795
Cn1c(Cc2cccs2)nnc1SCC(=O)Nc1ccc(C(N)=O)cc1	4.2	6.6	-1.5	1.2	4440
COc1ccc2cc(C(=O)N3CCc4ccccc43)[nH]c2c1	-2.0	-18.7	-20.7	6.5	3627
Cn1nccc1/C=C(/C#N)S(=O)(=O)c1ccccc1	-0.8	4.5	-7.7	16.8	?
Cc1cccc(NC(=O)CSc2nnc([C@@H](N)Cc3c[nH]c4ccccc34)o2)c1C	-0.8	-7.5	-4.2	-0.3	23387*
COc1ccc(OCCNC(=S)Nc2cccc3ccccc23)cc1	-0.4	-3.4	-2.2	-6.1	22439*
COc1cccc(N=CNc2cccc(OC)c2)c1	0.5	-16.8	-6.3	12.6	3474
Cc1nnc(NC(=O)c2ccc(S(=O)(=O)N3CCCCC3)cc2)s1	-0.7	-7.7	-4.8	3.7	4002
O=C(CSC1=Nc2ccccc2C2CC=NN12)Nc1ccc(F)c(F)c1F (stereo not given)	-0.1	3.5	-7.1	4.6	2787
CCN(CC)CCCN(Cc1cc2cc3c(cc2[nH]c1=O)OCO3)C(=S)NCCCN(C)C	2.9	?	-0.1	7.3	4190
O=c1cc(C(F)(F)F)nc(-c2ccccc2)[nH]1	?	1.8	-1.1	-0.1	21831*
Cc1ccc(NC(=S)NNC(=O)c2c(Cl)c(C)nn2C)cc1	-1.7	-5.3	-9.2	-2.8	9508
CN(CC(=O)Nc1ccccc1C(F)(F)F)C(=O)CN1C(=O)C2CCCCC2C1=O (stereo not given)	-1.2	-9.8	-4.6	6.5	6589

Compound activity as filed in PubChem.
